Reference: ChEMBL document CHEMBL1157539, “Thousands of chemical starting points for antimalarial lead identification” (Nature, 2010)

Experiments:
Type in all cases: functional
Plasmodium falciparum [1] = assay: GSK_TCMDC: Inhibition of Plasmodium falciparum 3D7 in whole red blood cells, using parasite LDH activity as an index of growth. Test compounds present at 2uM
Plasmodium falciparum [2] = assay: GSK_TCMDC: Inhibition of Plasmodium falciparum Dd2 in whole red blood cells, using parasite LDH activity as an index of growth. Test compounds present at 2uM
HepG2 = assay: GSK_TCMDC: Percent inhibition of human HepG2 cell line. Test compounds present at 10uM.

SMILES | Inhibition (Plasmodium falciparum [1]) [%] | Inhibition (Plasmodium falciparum [2]) [%] | Inhibition (HepG2) [%]
NS(=O)(=O)c1ccc(Nc2nccc(-c3c(-c4cccc(NC(=O)c5c(F)cccc5F)c4)nn4ccccc34)n2)cc1 | 93 | 89 | 83
COc1cccc(OC(C)(C)c2nc(N[C@@H](C)c3ccccc3)c3cn[nH]c3n2)c1 | 89 | 69 | 44
NC12CC3CC(CC(C3)C1)C2 [AMANTADINE] | 98 | 0 | 31
Cl.O=C(/C=C/c1ccc(Cl)cc1)Nc1ccc2nc(CN3CCCC3)ccc2c1 | 85 | 30 | 47
O=C(O)C(F)(F)F.c1cc(CN2CCc3ccccc3CC2)cc(-c2c[nH]c3nc(NC4CCCC4)ncc23)c1 | 99 | 49 | 31
CN(c1ccccc1C(=O)Nc1ccccc1Oc1ccccc1)S(=O)(=O)c1ccccc1 | 90 | 80 | 2
CCCCCN1CCCC(NS(=O)(=O)c2ccc(C(=O)Nc3cccc(C(F)(F)F)c3)cc2)C1.O=C(O)C(F)(F)F (stereo not given) | 97 | 3 | 30
C[C@H](Cc1ccc(OCCNC[C@H](O)c2cccc(Cl)c2)cc1)NC[C@H](O)c1ccc(Cl)c(Cl)c1.O | 83 | 64 | 69
O=C(/C=C/c1ccc(Cl)c(Cl)c1)NCCCCCN1CCC(NC(=O)Nc2cccc(C(F)(F)F)c2)CC1 | 100 | 11 | 61
C#CCOc1ccc2ccccc2c1CNCCCCCCNCc1c(OCC#C)ccc2ccccc12.CS(=O)(=O)O | 100 | 98 | 100
COc1ccccc1N1CCN(C(C(=O)NCc2ccc3c(c2)OCO3)c2ccc(C)cc2)CC1 (stereo not given) | 85 | 81 | 1
Cc1cc(Nc2cccc(C(F)(F)F)c2)nc(N)n1 | 98 | 24 | 5
CC(Oc1c(C2CCN(CCCCNC(=O)c3ccc(-c4ccc(Cl)cc4)cc3)CC2)ccc2c1CCCC2)C(N)=O (stereo not given) | 99 | 16 | 100
Cl.Nc1ncc(-c2ccccc2)cc1-c1nc2cc(Cl)c(F)cc2[nH]1 | 100 | 91 | 37
O=C(/C=C/c1ccc(C(F)(F)F)cc1)NCCCCCN1CCCN(C(=O)Nc2ccc(Cl)cc2)CC1 | 99 | 0 | 28
OC(CNc1ccnc(Nc2cccc(Cl)c2)n1)c1cccc(F)c1 (stereo not given) | 90 | 29 | 16
Cc1cnc(NCCc2ccc(F)cc2)nc1N[C@@H](CC(C)C)C(=O)Nc1ccccc1.O=C(O)C(F)(F)F | 87 | 29 | 19
COc1cccc(NC(=O)CSc2nc(-c3ccccc3Cl)ns2)c1 | 99 | 100 | 7

SMILES | Inhibition (Plasmodium falciparum [1]) [%] | Inhibition (Plasmodium falciparum [2]) [%] | Inhibition (HepG2) [%]
Cn1cc(CN2CCC(OC(c3ccccc3)c3ccc(Cl)cc3)CC2)cn1 (stereo not given) | 94 | 61 | 39
COc1ccc(Nc2nccc(N3CCC(NC(=O)C(C)c4ccc(Cl)cc4)CC3)n2)cc1 (stereo not given) | 94 | 52 | 18
CCOc1ccc(C(=O)N2CCOC(CCN3CCC4(CCc5ccccc54)CC3)(c3ccc(Cl)c(Cl)c3)C2)cc1 (stereo not given) | 81 | 25 | 25
CC(C)COc1ccc(Cl)cc1Cc1ccc(-c2nc3ccc(Cl)cc3[nH]2)o1 | 97 | 96 | 19
CS(=O)(=O)c1ccc(-c2cc(C(F)(F)F)nc(N[C@@H]3CCCC[C@H]3OCc3ccccc3)n2)cc1 | 100 | 99 | 8
COc1cc2c(cc1N(C(C)C)S(=O)(=O)c1sc3ccc(Cl)cc3c1C)CCNCC2.Cl | 91 | 70 | 98
COc1cc(C(=O)N2CCC(CCN3CCC4(CC3)CN(S(C)(=O)=O)c3ccccc34)CC2Cc2ccc(Cl)c(Cl)c2)cc(OC)c1OC.Cl (stereo not given) | 100 | 99 | 29
Cl.c1ccc(Oc2ccc(Nc3ccnc4c(-c5ccccn5)cccc34)cc2)cc1 | 100 | 58 | 31
COc1cc2nccc(Nc3ccc(OCc4ccc(NC(C)=O)cc4)cc3)c2cc1OC.Cl | 100 | 95 | 24
c1ccc(-c2csc(Nc3nc4cc5c(cc4s3)OCO5)n2)nc1 | 81 | 99 | 46
Cc1cc(NC2CCN(CC3CCCCC3)C2)nc(Nc2ccc(Cl)cc2)n1 (stereo not given) | 98 | 83 | 26
Cc1cc(N2CCOCC2)nc2ccc(NC(=O)c3ccc(Cl)c([N+](=O)[O-])c3)cc12 | 98 | 15 | 12
CCc1nc2c(cnn2CC)c(NC2CCOCC2)c1CNC(=O)c1ccoc1C | 97 | 87 | 6
Cc1cc(N2CCCN(CC3CCCCC3)CC2)nc(Nc2ccc(Br)cc2)n1 | 95 | 54 | 24
CCOc1c(CNCCCCCCNCc2ccc3ccccc3c2OCC)ccc2ccccc12.CS(=O)(=O)O | 99 | 78 | 100
Cc1occc1C(=O)Nc1nc(-c2ccccn2)nc2ccsc12 | 98 | 98 | 68
CC(C)(CNC(=O)C1CCN(CCOc2ccc(F)c(F)c2)CC1)c1nc(-c2ccc(Cl)c(O)c2)c(-c2ccncc2)[nH]1.Cl | 100 | 19 | 41
